The text below walks through data of PubChem BioAssay (NCATS).

Assay [1] addresses Aldehyde dehydrogenase, mitochondrial (Homo sapiens) (UniProt P05091). Put plainly: qHTS for Inhibitors of the Aldehyde Dehydrogenase Family (ALDH2) Primary screen (AID 2061308). Note: nearly all actives have a fitted effect of over 55% in size. In general terms: In qHTS, concentration-response curves come from the screen itself.
For assay [2], the target named is Retinaldehyde dehydrogenase 3 (Homo sapiens) (UniProt P47895). Briefly: qHTS for Inhibitors of the Aldehyde Dehydrogenase Family (ALDH1A3) Primary screen (AID 2061315).

Records with an inconclusive call do not appear. Where a call stands in place of a potency, no number is given. Activity calls are given as the source filed them. Calls come from the whole dose curve; as a rule, active = well fitted curve in the direction sought with a large enough effect; inconclusive = small, poorly fitted or top-dose-only effect, or another doubt; inactive = no such curve, though single readings can be large; an effect the other way counts as inactive or inconclusive.

For the compound `COc1ccc(C2Nc3ccccc3C(=O)N2Cc2ccco2)cc1COc1c(C)cc(NC(C)=O)cc1C` (stereo unspecified), the Potency result in assay [1] and in assay [2] was “inactive” in each case.
Turning to `Cc1cccc(-n2cnc3cc(C(=O)N4CC(C)CC(C)C4)ccc32)c1` (stereo unspecified), the Potency result in assay [1] and in assay [2] was “inactive” throughout.
`OC[C@H]1O[C@@H](Oc2cccc3ccccc23)[C@H](O)[C@@H](O)[C@H]1O`: the Potency result in assay [1] and in assay [2] was “inactive” throughout.
On to `Cc1cc(-c2ccccc2)n2ncc(C(=O)Nc3ccccc3Sc3ccccc3)c2n1`, for which the Potency entry in assay [1] and in assay [2] was “inactive” in each case.
Regarding `CN1CCN(c2ccc(Nc3nc(-c4ccncc4)nc4ccccc34)cc2F)CC1`, the Potency result in assay [1] and in assay [2] was “inactive” in each case.
For the compound `COc1ccc(C(=O)N(Cc2ccccc2)Cc2ccccc2)c(O)c1`, the Potency entry in assay [1] and in assay [2] was “inactive” each time.
For `Cc1cc(C)nc(NC(=S)N2CCN(c3ccc4ncccc4c3[N+](=O)[O-])CC2)c1`, the Potency entry in assay [1] and in assay [2] was “inactive” throughout.
On to `C=C1C(=O)O[C@@H]2/C=C(\C)CC/C=C(/C=O)[C@H](OC)[C@@H](OC(=O)C(C)C)[C@@H]12`, for which the Potency entry in assay [1] and in assay [2] was “inactive” in each case.
As for `Cc1cnc(-c2ccccc2C2COC2)nc1NCc1ccc(-c2cccnc2)cc1`, the Potency result in assay [1] and in assay [2] was “inactive” each time.
Regarding `O=C1Nc2ccccc2C1Cc1cc(Cl)c(O)c(Cl)c1` (stereo unspecified), the Potency result in assay [1] and in assay [2] was “inactive” each time.
As to `O=C(CNC(=O)c1cccc2ccccc12)OC(C(=O)Nc1cc(C(F)(F)F)ccc1Cl)c1ccccc1` (stereo unspecified), the Potency entry in assay [1] and in assay [2] was “inactive” throughout.
Take `CCN(CC)CCCC(C)n1c(-c2ccccc2)nc2c(N3CCOCC3)nc(C)nc21` (stereo unspecified): the Potency result in assay [1] and in assay [2] was “inactive” each time.
For the compound `O=C(O)CNC(=O)CNC(=O)CNC(=O)CSC(=O)c1ccccc1`, the Potency result in assay [1] and in assay [2] was “inactive” throughout.
Take `COCCN(CCOC)c1nc(C)nc2c1nc(-c1ccccc1)n2CCCN1CCCCC1C` (stereo unspecified): the Potency entry in assay [1] and in assay [2] was “inactive” throughout.
In the case of `Cc1cc(C)nc(NC(=S)N2CCN(c3nnc(C(F)(F)F)s3)CC2)c1`, the Potency result in assay [1] and in assay [2] was “inactive” each time.
`COc1cccc(C2c3c(ncn(-c4cccc(C)c4)c3=N)Oc3ccc4ccccc4c32)c1` (stereo unspecified): the Potency entry in assay [1] and in assay [2] was “inactive” in each case.
With `Cc1ccc(-c2cc(C(=O)Nc3ccc(S(C)(=O)=O)cc3)c3ccccc3n2)cc1C`, the Potency result in assay [1] and in assay [2] was “inactive” in each case.
Consider `CC(=O)Nc1cc2c(s1)CNCC2`, for which the Potency entry in assay [1] and in assay [2] was “inactive” throughout.
Take `NC(=O)c1ccc(Cc2c(-c3cccc(-c4ccccc4)c3)[nH]n(-c3nc(C(=O)O)cs3)c2=O)cc1`: the Potency entry in assay [1] and in assay [2] was “inactive” in each case.
As for `Clc1ccc(CSc2nc3ncc(Br)cc3[nH]2)cc1`, the Potency result in assay [1] and in assay [2] was “inactive” in each case.
`Cc1cccc(-c2csc(N3CCC(C(N)=O)CC3)n2)c1`: the Potency entry in assay [1] and in assay [2] was “inactive” in each case.
With `Cc1cc(C)nc(NC(=S)N2CCN(c3ccc(F)c(F)c3)CC2)c1`, the Potency result in assay [1] and in assay [2] was “inactive” in each case.
Regarding `Cc1cc(C)nc(NC(=S)N2CCN(c3ccc(N4CCCC4)nn3)CC2)c1`, the Potency result in assay [1] and in assay [2] was “inactive” in each case.
For `Nc1ccc(-c2ccc(NC(=O)c3cccs3)cn2)cc1`, the Potency result in assay [1] and in assay [2] was “inactive” each time.
As to `CCC12CCCN3CCc4c(n(c5ccccc45)C(O)C1)C32` (stereo unspecified), the Potency entry in assay [1] and in assay [2] was “inactive” throughout.
Consider `Cc1cc2c(s1)c1cnn(Cc3cccc(F)c3)c(=O)c1n2C`, for which the Potency entry in assay [1] and in assay [2] was “inactive” each time.
For the compound `N#Cc1cc(NC(=O)Nc2nnc(-c3ccncc3)s2)ccc1Cl`, the Potency entry in assay [1] and in assay [2] was “inactive” in each case.
Turning to `CCOC(=O)/C=C/c1cc(F)c(S(=O)(=O)N2CCN(S(=O)(=O)c3ccc4c(c3)OCCO4)CC2)cc1F`, the Potency result in assay [1] and in assay [2] was “inactive” each time.
Consider `CC1=CC(=O)C2C(C)(C)CCC[C@]2(C)[C@H]1CC[C@H](C)CC(=O)O` (stereo partly specified), for which the Potency result in assay [1] and in assay [2] was “inactive” in each case.
On to `COc1ccccc1C1=Nn2c(nnc2-c2ccccc2O)SC1`, for which the Potency entry in assay [1] and in assay [2] was “inactive” throughout.
In the case of `COc1ccc(-c2nnc3n2N=C(c2c(OC)cccc2OC)CS3)c(OC)c1`, the Potency entry in assay [1] and in assay [2] was “inactive” in each case.
For the compound `O=C(Nc1ccc2ccccc2c1)Nc1nnc(C2CCCCC2)s1`, the Potency result in assay [1] and in assay [2] was “inactive” in each case.
For the compound `Cn1c(=O)c2c(nc(CN3CCN(C(=O)C4CC4)CC3)n2Cc2ccccc2Cl)n(C)c1=O`, the Potency entry in assay [1] and in assay [2] was “inactive” in each case.
Turning to `c1nc(NCCc2cnc[nH]2)c2cc(-c3ccoc3)ccc2n1`, the Potency result in assay [1] and in assay [2] was “inactive” throughout.
For `CC1=C(C(=O)Nc2ccc(Cl)cc2)C(c2ccccc2Br)N=C(Nc2nc3ccccc3o2)N1` (stereo unspecified), the Potency entry in assay [1] and in assay [2] was “inactive” throughout.
Turning to `O=C(OCC#CCSc1nnc(-c2cccc3ccccc23)o1)c1ccc(F)c(F)c1`, the Potency result in assay [1] and in assay [2] was “inactive” each time.
In the case of `COc1ccc(OC)c(C(=O)Nc2nc(-c3ccccc3)cs2)c1`, the Potency entry in assay [1] and in assay [2] was “inactive” throughout.
Take `CC(C)Oc1cccc(-c2ccnc(N3CCC(C(N)=O)CC3)n2)c1`: the Potency result in assay [1] and in assay [2] was “inactive” each time.
`Cc1ccc(-c2csc(NC(=O)c3ccncc3NS(=O)(=O)c3ccc(C)cc3)n2)cc1`: the Potency result in assay [1] and in assay [2] was “inactive” throughout.
Take `CC(Oc1ccc2[nH]nc(/C=C/c3cnn(CCO)c3)c2c1)c1c(Cl)cncc1Cl` (stereo unspecified): the Potency entry in assay [1] and in assay [2] was “inactive” in each case.
For the compound `CC(=O)c1ccc(N2CCN(S(=O)(=O)c3ccc4c(c3)CCCN4C(C)=O)CC2)cc1`, the Potency entry in assay [1] and in assay [2] was “inactive” each time.
Regarding `COc1ccc(C2Nc3ccccc3C(=O)N2Cc2ccc(C(F)(F)F)o2)cc1COc1c(C)cccc1C` (stereo unspecified), the Potency result in assay [1] and in assay [2] was “inactive” each time.
On to `COc1cccc(CN(C)c2ccc([S+](=O)([O-])Nc3nccs3)cc2)c1O`, for which the Potency result in assay [1] and in assay [2] was “inactive” throughout.
